Most compounds without a hit are left out; they make up all but 3.2% or so of the library.
MsrA inhibitor – bovine MsrA enzyme inhibitors, primary screen, biochemical, absorbance, HTS | Methionine sulfoxide reductase A (Bos taurus) | purified bovine MsrA, absorbance read-out | inhibition, % at 15.5 µM | hit rate 0.75% among 360,000; in the data active means inhibition above about 4.5%;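 further: 0% = vehicle wells with enzyme and 100% = reference inhibitor wells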
HGIII-sPLA2 inh – human group III sPLA2 inhibitors, primary screen, biochemical, QFRET, BODIPY PC-A2 liposome substrate; QFRET BODIPY PC-A2 liposome hydrolysis, fluorescence; inhibition, % at 12.2 µM; hit rate 0.56% among 370,000;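 active means inhibition above mean plus 3 SD of compounds lying within the high and low control bounds, cut at about 19% in these data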;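 further: 0% = median of test compound wells and 100% = no enzyme DMSO wells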
Target sequence (Q9NZ20 whole entry, looked up): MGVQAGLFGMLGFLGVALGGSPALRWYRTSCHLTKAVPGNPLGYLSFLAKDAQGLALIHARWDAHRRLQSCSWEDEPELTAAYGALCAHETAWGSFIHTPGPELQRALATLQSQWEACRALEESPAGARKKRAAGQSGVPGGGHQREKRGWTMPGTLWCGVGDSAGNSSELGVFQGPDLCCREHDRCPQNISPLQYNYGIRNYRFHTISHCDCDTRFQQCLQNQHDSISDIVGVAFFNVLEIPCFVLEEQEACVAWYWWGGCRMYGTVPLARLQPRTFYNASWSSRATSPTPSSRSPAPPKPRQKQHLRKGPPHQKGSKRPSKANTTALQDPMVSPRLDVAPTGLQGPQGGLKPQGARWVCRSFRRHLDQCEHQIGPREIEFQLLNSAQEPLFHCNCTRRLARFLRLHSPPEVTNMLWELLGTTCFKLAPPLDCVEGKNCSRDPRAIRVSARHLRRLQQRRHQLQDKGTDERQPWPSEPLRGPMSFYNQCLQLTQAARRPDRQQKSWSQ
MsrA act – bovine MsrA enzyme activators, primary screen, biochemical, absorbance, HTS; purified bovine MsrA, absorbance read-out; hit rate 0.3% among 360,000; activation, % at 10.6 µM; AID 602163, 2012; in the data active means activation above about 7.5%;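 further: 0% = vehicle and 100% = reference activator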
PG9 binder – binders of HIV-1 gp120 antibody PG9, primary screen, biochemical, TR-FRET; inhibition, % at 6.7 µM; AID 624416, 2012; hit rate 0.43% among 360,000; TR-FRET gp120-PG9 antibody binding; HIV-1 gp120 / PG9 antibody interaction; in the data active means inhibition above about 8.5%
rCAG RNA binder – binders of r(CAG) RNA repeats, primary screen, biochemical, fluorescence; r(CAG) RNA repeat, TO-PRO-1 dye displacement fluorescence; inhibition, % at 3 µM; hit rate 1.3% among 370,000; AID 651821, 2012;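 active means inhibition above the plate cutoff, the mean of all test compounds on that plate plus 3 SD, cut at about 35% in these data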;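 further: 0% = DMSO alone and 100% = 100 µM mitoxantrone as full dye displacement; higher means more dye released from RNA so lower well fluorescence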
PG9 bind confirm – binders of anti-gp120 antibody PG9, confirmation, biochemical, TR-FRET; shares compounds with PG9 binder; TR-FRET PG9 antibody binding; inhibition, % at 6.7 µM; hit rate 90% among 1,500; AID 651571, 2012; in the data active means inhibition above about 9%
PGV04 counter – binders of control antibody PGV04, counter-screen for PG9 antibody binder project, biochemical, TR-FRET, distinct HIV envelope site | shares compounds with PG9 binder | TR-FRET PGV04 antibody-gp120 binding | inhibition, % at 6.7 µM | hit rate 95% among 1,500 | AID 651604, 2012; in the data active means inhibition above about 9.5%
* marks the source's active call; other numbers are inactive results; x = not tested or not shown.

SMILES	MsrA inhibitor	HGIII-sPLA2 inh	MsrA act	PG9 binder	rCAG RNA binder	PG9 bind confirm	PGV04 counter
CO[C@H]([C@H](C)/C=C/N(C)C=O)[C@@H](C)C(=O)CC[C@H](C)[C@H](O)[C@H](C)[C@H]1OC(=O)/C=C/C(C)=C/C[C@H](O)C[C@@H]2C=CC[C@@H](C[C@H](OC)[C@@H](C)[C@@H](OC)C[C@@H](OC)[C@@H]1C)O2	x	-20	x	x	x	x	x
O=C(Nc1cccnc1)c1cc(-c2ccc3c(c2)OCO3)on1	1	3	-5	12*	2	10*	22*
COc1ccc2oc(=N)c(C(=O)Nc3ccccc3)cc2c1	0	10	-3	18*	0	6	9.2*
CN(C)c1ccc(C(=O)Nc2ccc(S(=O)(=O)Nc3nccs3)cc2)cc1	4	-26	-11	26*	35*	38*	47*
FC(F)(F)c1cc(CNC2CCC23CCC(c2ccccc2)CC3)ccc1Cl (centres undefined)	x	6	x	x	x	x	x
CCOC(=O)N1CCC(NC(=O)c2cc(-c3ccc(OC)cc3)nc3ccccc23)CC1	1	2	-3	9.5*	-1	8	11*
CCOC(=O)N1CCN(C(=O)C[C@H]2C[C@@]3(C(=O)OC)C(=C[C@H](C4CCCC4)O[C@@H]3C)N(Cc3cccc4ccccc34)C2=O)CC1	x	-9	x	x	8	x	x
C=CCN(C)CC#Cc1ccc(C)cc1	x	13	x	x	-1	x	x
CC(=O)c1cc(-c2ccc3nonc3c2)c(=O)n2c1CCC2	x	3	x	x	0	x	x
Cc1cc(C)nc(N2CCN(C(=O)CSc3nc4ccccc4nc3N3CC(C)OC(C)C3)CC2)n1 (centres undefined)	x	-1	x	x	3	x	x
COc1cccc(CNC(=O)C2CCC(CNS(=O)(=O)c3cccc4cccnc34)CC2)c1OC (centres undefined)	x	-7	x	x	1	x	x
O=C(NCc1ccco1)C1CCCN(S(=O)(=O)c2cccs2)C1 (centres undefined)	x	-1	x	x	4	x	x
COC(=O)c1ccc(C2C(C(=O)c3cc4ccccc4o3)=C(O)C(=O)N2CCCN(C)C)cc1 (centres undefined)	3	1	-6	19*	2	20*	29*
O=S(=O)(Nc1nc2c(s1)CCCC2)c1ccc2ccccc2c1	-2	-42	1	1	32	x	x
CCCOC(c1ccccc1)(c1ccc(C(F)(F)F)cc1)C(Oc1nc(C)cc(C)n1)C(=O)O (centres undefined)	-1	-11	1	0	30	x	x
CCCCC1=CC2=C(c3ccco3)C(=O)C(C)(OC(=O)c3ccc(OC)cc3)C(=O)C2=CN1CCCCO (centres undefined)	2	6	-3	13*	-6	19*	24*
Cc1c(/C=N/Nc2nc3ccccc3[nH]2)c2ccccc2n1C	-1	6	-4	-8	23	x	x
Cc1ccc(NC(=O)CSc2nc3ncc(Br)cc3[nH]2)cc1C	-1	-2	-4	45*	4	66*	79*
Cc1ccc(S(=O)(=O)N(C)[C@H]2C[C@H]3c4[nH]c5cccc(-c6ccccc6)c5c4CCN3C(=O)[C@H]2[C@H](C)O)cc1	1	-14	x	-2	15	x	x
O=C(OCC#CCSc1nnc(-c2cccc(F)c2)o1)c1ccc(F)cc1	x	-13	x	x	x	x	x
COc1ccc(C)cc1NC(=O)CSc1nnc(-c2ccc(Br)cc2)o1	0	-1	-1	11*	-3	19*	26*
C=CCn1c(=S)[nH]c2scc(-c3cccs3)c2c1=O	2	7	1	9.3*	7	9.8*	10*
Cc1ccc(C(C)(C)C)cc1S(=O)(=O)Nc1nc2ccccc2nc1Cl	2	-25	-5	13*	63*	21*	25*
COc1c(O)cc2oc(-c3ccc(O)cc3)cc(=O)c2c1O	3	3	0	-2	8	x	x
COc1cccc(/C=N/NC(=O)c2cccc(N3CCCC3=O)c2)c1	-1	0	-3	0	-6	x	x
SMILES	MsrA inhibitor	HGIII-sPLA2 inh	MsrA act	PG9 binder	rCAG RNA binder	PG9 bind confirm	PGV04 counter
CC(=O)c1sccc1NC(=O)c1ccccc1C(=O)O	1	2	-4	36*	-1	39*	47*
CCc1c(C(=O)O)[nH]c2ccc(Br)cc12	-1	-2	1	14*	5	26*	27*
CCOc1ccc(/C(O)=C2\C(=O)C(=O)N(c3ccccn3)C2c2ccccc2F)c(C)c1 (centres undefined)	2	-14	-2	9.6*	9	22*	32*
Cc1nc(NCc2ccc(S(N)(=O)=O)cc2)c2c(C)c(C)sc2n1	0	9	-1	41*	3	22*	31*
CC1CCN(C(=O)c2ncn3c2c(=O)[nH]c2ccc(Br)cc23)CC1	0	4	-3	9.1*	1	14*	18*
COC(=O)c1cc(Cl)c(NC(=O)c2cc3ccccc3o2)cc1OC	0	7	1	8.7*	1	5	38*
Cc1nn(-c2ccccc2)c2sc(C(=O)NCCc3ccccc3)cc12	x	-17	x	x	4	x	x
CCOc1ncccc1C(=O)Nc1ccc(Cl)c(S(=O)(=O)N2CCCC2)c1	1	0	-9	11*	4	7	10*
COc1ccc(-c2ccc(NC(=O)c3ccc(Br)o3)cc2)nn1	1	-2	-2	14*	-1	13*	24*
C[C@H](O)[C@@H]1C(=O)N2CCc3c([nH]c4c(-c5ccc6c(c5)OCO6)cccc34)[C@@H]2C[C@@H]1N(C)C(=O)c1ccccc1F	x	-61	x	x	13	x	x
CSc1ccc(C#N)cc1NC(=O)c1ccc(Cl)cc1Cl	-1	-2	-4	11*	1	19*	24*
O=c1c2cc3c(nc2[nH]c(=S)n1-c1ccccc1)CCCC3	2	13	-2	22*	0	31*	34*
COc1ccc(-c2nn(C)c3sc(C(=O)NCc4ccco4)cc23)cc1OC	1	-1	-1	10*	4	13*	18*
N#Cc1ccc(-c2nc3ccc(Br)cn3c2Cc2ccccc2)cc1	0	0	-1	10*	8	14*	23*

Bioassay records from PubChem BioAssay.
